Test results taken from ChEMBL document CHEMBL3988442, “University of Dundee, Small-Polar-MMV Screening Library” (2021).

Key:
[1] = biological target: T1, Aspartate--tRNA(Asp/Asn) ligase (Mycobacterium tuberculosis (strain ATCC 25618 / H37Rv)) (UniProt P9WFW3); assay: Assay for Asp RNA synthetase-1 from Mycobacterium tuberculosis; assay type: functional; set-up: scale not given: direction of the effect not stated beside the values; settings: 30 µM; note: in the data most compounds retested in dose-response had high values
T1 sequence (whole entry): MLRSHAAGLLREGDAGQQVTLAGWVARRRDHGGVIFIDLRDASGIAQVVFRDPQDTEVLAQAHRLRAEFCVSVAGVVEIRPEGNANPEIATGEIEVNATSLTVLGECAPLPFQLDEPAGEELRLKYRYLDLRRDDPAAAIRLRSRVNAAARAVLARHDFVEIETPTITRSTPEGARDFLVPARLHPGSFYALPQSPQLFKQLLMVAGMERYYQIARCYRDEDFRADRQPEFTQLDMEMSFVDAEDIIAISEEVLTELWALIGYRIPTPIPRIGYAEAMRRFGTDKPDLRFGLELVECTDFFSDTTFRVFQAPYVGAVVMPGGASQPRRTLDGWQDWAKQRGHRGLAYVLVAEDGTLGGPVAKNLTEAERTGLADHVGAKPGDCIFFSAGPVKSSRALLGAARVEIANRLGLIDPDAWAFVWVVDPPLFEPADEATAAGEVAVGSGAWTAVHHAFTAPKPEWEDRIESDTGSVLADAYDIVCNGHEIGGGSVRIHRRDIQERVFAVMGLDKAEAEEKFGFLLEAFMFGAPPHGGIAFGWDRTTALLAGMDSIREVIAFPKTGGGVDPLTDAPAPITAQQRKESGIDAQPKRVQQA

[2] = biological target: Shiga toxin 2 (Escherichia coli O157:H7) (UniProt P09385+P09386); assay: E. coli 0.157:H7 Shiga Toxin SOP - stx2 screening assay; assay type: functional; set-up: scale not given: direction of the effect not stated beside the values; settings: 30 µM

SMILES	Percent Effect [1]	Percent Effect [2]
COc1ccc(CN2CCc3nc(C4CCCCN4C)ncc3C2)cc1 (configuration not stated)	3.22%	-19.9%
CCN(Cc1ccc(OC)c(F)c1)C(=O)c1ccc(C)[nH]c1=O	-0.589%	30.6%
Cc1ccc(-c2cc(C(=O)NC(C)C(=O)N3CCCCC3)on2)cc1 (configuration not stated)	2.34%	-5.52%
C[C@H]1C[C@@H]2CCN(C(=O)c3cccn3C)C[C@H]2O1	-3.96%	-0.37%
COc1cccc(N2CCN(CCC(=O)NC3CCCC3)CC2)c1	1.95%	-41.4%
COc1ccc(-c2ccnc3c2C(=O)CCC3)cc1	-5.43%	-32.1%
Fc1cccc(-c2nc(CN3CCCCC3Cn3cncn3)co2)c1 (configuration not stated)	0.0286%	14.4%
OC(CN1CCOCC1)c1ccc(OC(F)(F)F)cc1 (configuration not stated)	-1.62%	13.6%
CC[C@H](C)[C@H](NC(=O)c1ccccc1-n1cnnn1)C(=O)OC	3.95%	-29.9%
C[C@]1(O)CCN(Cc2cncs2)C[C@@H]1Oc1cccc(F)c1	-1.46%	35.4%
COC[C@@H]1CC[C@H]2[C@H](CCN2C(=O)c2ccncc2F)O1	3.94%	7.83%
CCc1nc(CCNC(=O)NC2CC2)sc1C	5.19%	-0.181%
Cc1cc(CNCc2c(C)nn(C)c2N2CCOCC2)no1	-2.57%	16.5%
CN(Cc1ccc(F)cc1)CC1(O)CCN(C(=O)c2cccn2C)C1 (configuration not stated)	-4.54%	-9.28%
Cc1nc[nH]c1CN1C[C@@H]2CC[C@H](C1)N(C(=O)CCc1cnn(C)c1)C2	0.752%	5.79%
O=C(c1ccncc1)N1CCC(O)(Cn2ccc3ccncc32)CC1	-0.194%	-14.9%
CN(C)C(=O)[C@H]1C[C@@H]2CCN(C3CCOCC3)C[C@H]2O1	-3.87%	-13.4%
CN(C)C(=O)CN1CCCCC1c1nc(N)ncc1-c1cccc(F)c1 (configuration not stated)	-1.78%	-2.08%
Cc1cc(C)n(-c2cncc(NCCNC(=O)C(C)C)n2)n1	8.76%	2.01%
Cc1nc(N2CCN(C(=O)C3CC3)CC2)c2c(n1)c(C)nn2C	-2.18%	-35.4%
COc1ccnc(C(=O)N2CCCC(c3noc(C)n3)C2)c1 (configuration not stated)	0.885%	1.38%
Cc1nn(C)c2c(=O)n(CC(=O)Nc3cc(Cl)cc(Cl)c3)nnc12	-7.23%	-36.8%
N#CCCN(C(=O)CN1CCCC1Cc1ccccc1)c1ccccc1 (configuration not stated)	2.91%	27.4%

SMILES	Percent Effect [1]	Percent Effect [2]
O=C(Nc1cccnc1)N1CCC(n2ccc(C(F)(F)F)n2)CC1	-4.08%	-16.7%
O=C(NCc1cncc2c1CCN(Cc1cccs1)C2)C1CC1	7.52%	-27.9%
COCCc1noc(CN(C)C(=O)c2cccc(N3CCCC3=O)c2)n1	3.06%	3.89%
N#CCSCCCN1CCCN(C(=O)c2ccccc2)CC1	-4.83%	-31.2%
O=C1C(NCc2nnc3n2CCCC3)CCCN1c1cccc(F)c1 (configuration not stated)	0.344%	-64.6%
Cc1cnn(CCNCC(=O)NCc2ccccc2)c1	1.29%	10.2%
Cc1cnn(CC2CCCN2CC(=O)Nc2cc(C(C)(C)C)no2)c1 (configuration not stated)	0.278%	-37.5%
CC(C)OCc1ncn2c1CN(Cc1cccs1)CCC2	8.33%	-0.247%
CS(=O)(=O)CCC(=O)Nc1cnn(-c2ccccc2Cl)c1	-3.18%	-52.3%
CC(C)(C)C(=O)NCCC(=O)NC(C)(C)c1ccc2c(c1)OCCO2	1.41%	-2.07%
CCCc1n[nH]c(C2CN(CCCS(C)(=O)=O)CCO2)n1 (configuration not stated)	-3.39%	-21.5%
Cc1ccc(N2CCCN(C(=O)CC3CCCO3)CC2)nn1 (configuration not stated)	10.1%	18.1%
COc1ccccc1OCC(=O)NS(=O)(=O)c1ccccc1Br	5.46%	-14.2%
Cc1ccc(F)c(C(=O)N2CCN(S(C)(=O)=O)[C@@H](C)C2)c1	-2.79%	-20.5%
Cc1nc(C)n(CC2CCCN(CCCOc3ccccc3)C2)n1 (configuration not stated)	0.568%	8.48%
Cc1nccn1C1CCCN(C(=O)c2ccc3c(c2)NC(=O)CO3)C1 (configuration not stated)	-2.02%	24.5%
Cc1cc2n(n1)CC(CNC1CCN(c3ccc(F)cc3)CC1)CN2 (configuration not stated)	4.19%	-37.2%
N#Cc1ccccc1N1CCCN(C(=O)CCc2nccs2)CC1	-8.37%	9.06%
COc1ccnc(N2CCN(C(=O)Cc3ccc(C#N)cc3)CC2)n1	4.99%	8.53%
CCn1ccnc1CNCC1CCN(CC(O)c2ccccc2)CC1 (configuration not stated)	-3.48%	0.429%
Cn1cc(C2CCCN2C(=O)Cc2n[nH]c3ccccc23)cn1 (configuration not stated)	-9.51%	-33.7%
CCc1ccc(CN2CCCC(CO)(CCOC)C2)cc1 (configuration not stated)	-1.96%	-14%
CC(C)N1CCCC(CCCc2ccccn2)(C(=O)O)C1 (configuration not stated)	1.98%	9.97%
